The source of these data is PubChem BioAssay (NCATS).

For test [1], the target named is Calcium and integrin-binding protein 1 (Homo sapiens) (UniProt Q99828). The test is described as follows: Primary qHTS for Identification of Calcium Integrin Binding Protein 1 (CIB1) Competitor (AID 1508620).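 Note: GST tagged CIB1 binding a fluorescein labelled alphaIIb integrin peptide tracer; top concentration of the series differs between compounds; % is set by controls: 0 for no effect and ±100 for the full control effect.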 Summed up: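 Fluorescence polarization competition: CIB1-GST (1 uM final) preincubated with compound 15 min at room temperature, then FITC-labeled alphaIIb peptide (100 nM final) added for another 15 min. Polarization read at Ex 480/Em 540.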

In test [2] the target is Rap guanine nucleotide exchange factor 3 (Homo sapiens) (UniProt O95398). Briefly: Confirmatory qHTS for antagonist of cAMP-regulated guanine nucleotide exchange factor 3 (EPAC1) (AID 1645880). Note: nearly all actives have a fitted effect of over 55% in size. Note: potency is the fitted concentration of half-maximal effect. Summed up: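 Released BODIPY-GDP fluoresces less than Rap1-bound BODIPY-GDP; the signal is followed at 480/540 nm at 5-min intervals over 30 min, after 5 min at room temperature. Reactions contain 100 nM EPAC1, 250 nM RAP1B-BODIPY-GDP and 50 uM GDP; results are normalized to ATA and DMSO.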

Test [3] shares this target. Briefly: Confirmatory qHTS for agonist of cAMP-regulated guanine nucleotide exchange factor 3 (EPAC1) (AID 1645881;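 note: EPAC1 catalysed release of BODIPY-GDP from Rap1B seen as fluorescence loss; 100% = effect of cAMP agonist control; nearly all actives have a fitted effect of over 75% in size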). (Quantitative high-throughput screening tests each substance at several concentrations.)
For test [4], the target named is Rap guanine nucleotide exchange factor 4 (Homo sapiens) (UniProt Q8WZA2). The test is described as follows: Confirmatory qHTS for antagonist of cAMP-regulated guanine nucleotide exchange factor 4 (EPAC2) (AID 1645885). For activity change, negative = inhibition: % is set by controls: 0 for no effect and ±100 for the full control effect. Note: nearly all actives have a fitted effect of over 25% in size. Note: potency is the fitted concentration of half-maximal effect.
Test [5] deals with Rap guanine nucleotide exchange factor 3 (Homo sapiens) (UniProt O95398). Briefly: Counterscreen qHTS for antagonist of cAMP-regulated guanine nucleotide exchange factor 3 (EPAC1) (AID 1645888). Note: % of control where 0% means no effect. The procedure, abridged:
(§1)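 Measured: fluorescence of BODIPY-GDP bound to Rap1B, which falls as exchange proceeds. Conditions include 50 uM competing GDP, 5 and 30 min reads, and a later cAMP challenge for antagonist detection.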
A general note: The purpose of a counterscreen is to sort out artefacts and off-target activity.

Test [6] has the same target. The test is described as follows: Counterscreen qHTS for agonist of cAMP-regulated guanine nucleotide exchange factor 3 (EPAC1) (AID 1645889). Note: % of control where 0% means no effect; nearly all actives have a fitted effect of over 40% in size. Summed up: as §1
Test [7] is described as follows: qHTS for Inhibitors of Ubiquitin-specific Protease USP2a Using CHOP2 as the Reporter: K633 Counterscreen (AID 652168). Note: % of control where 0% means no effect. The procedure, abridged:
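Detection-system control: fluorescence of K48-linked DiUb-4IQF substrate (100 nM as added) tracked over time, Ex 525/Em 598, with pinned compounds and no enzyme, in pH 8 Tris buffer containing beta-mercaptoethanol and 0.05% Chaps.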

Test [8] can be described thus: qHTS for Inhibitors of Ubiquitin-specific Protease USP2a Using CHOP2 as the Reporter: Cytotox Assay (AID 652170). Note: nearly all actives have a fitted effect of over 70% in size. Note: potency is the fitted concentration of half-maximal effect. Summed up: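 Cytotoxicity read as ATP luminescence (CellTiter-Glo) after 72 hr compound treatment at 37 deg C. Cells: HCT116, 600/well in DMEM plus 10% FBS. Normalization between DMSO-treated cells and cell-free wells.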
The target in test [9] is Rap guanine nucleotide exchange factor 4 (Homo sapiens) (UniProt Q8WZA2). Briefly: Confirmatory qHTS for agonist of cAMP-regulated guanine nucleotide exchange factor 4 (EPAC2) (AID 1645884).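 Note: nucleotide exchange releases bodipy-GDP from Rap1 and this lowers its fluorescence; % is set by controls: 0 for no effect and ±100 for the full control effect; nearly all actives have a fitted effect of over 65% in size.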
The target of test [10] is Glutathione peroxidase 1 (Homo sapiens) (UniProt P07203). Briefly: Primary qHTS Assay for Inhibitors of Recombinant Selenoprotein Glutathione Peroxidase 1 (GPX1) (AID 1845191). Note: nearly all actives have a fitted effect of over 65% in size. The procedure, abridged:
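GPX1 10 nM, GR 100 nM, GSH 1 mM, NADPH 0.5 mM, CHP 0.5 mM (final). 30-min cpd preincubation, RT. Ex340/Em450 read t=0, t=15 min.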

Test [11] is described as follows: Primary qHTS for inhibitors of nuclear receptor binding SET domain protein 2 (NSD2) in an isogenic RCH-ACV NSD2 p.E1099K mutant (9B) (AID 1645876). Note: nearly all actives have a fitted effect of over 70% in size. Note: potency is the fitted concentration of half-maximal effect.
The nature of test [12]: Primary qHTS for inhibitors of nuclear receptor binding SET domain protein 2 (NSD2) in an RCH-ACV wild type WT cells (2C) (AID 1645877). Note: nearly all actives have a fitted effect of over 70% in size. Note: potency is the fitted concentration of half-maximal effect.
The nature of test [13]: qHTS drug screen for cell cycle checkpoint inhibitors in PARPi-resistant BRCA-mutant ovarian cancer cell lines. (AID 1963452; calls by dose curve). The note with it: PEO1/OlaR viability, CellTiter-Glo luminescence, 96 h, stronger effect = lower value. The procedure, abridged:
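PEO1, PEO4 and PEO1/OlaR ovarian cancer cells, 600 per well, exposed 96 h at 37C to a dilution series. Viability read by CellTiter-Glo luminescence, normalized to DMSO and empty wells; activity summarized as Z-AUC.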

The target in test [14] is Catechol O-methyltransferase (Homo sapiens) (UniProt P21964). The test is described as follows: Confirmatory Screen for Target Class Profiling of Small Molecule Inhibitors of Methyltransferases (AID 1745852; calls by dose curve; note: potency is the fitted concentration of half-maximal effect). The note with it: MTase-Glo luminescence, SAH detection, recombinant enzyme; measured here: COMT max response; stronger effect = lower value.
Test [15] deals with Guanidinoacetate N-methyltransferase (Homo sapiens) (UniProt Q14353). Described as above. The conditions noted are these: MTase-Glo luminescence, SAH detection, recombinant enzyme; activity change, negative = inhibition: at 57.3 µM (top of the series).
Test [16] addresses Nicotinamide N-methyltransferase (Homo sapiens) (UniProt P40261). Described as above. The note with it: MTase-Glo luminescence, SAH detection, recombinant enzyme; measured here: NNMT max response; stronger effect = lower value.
Test [17] has as its target Phenylethanolamine N-methyltransferase (Homo sapiens) (UniProt P11086). The test is described as above. The conditions noted are these: MTase-Glo luminescence, SAH detection, recombinant enzyme; measured here: PNMT max response; stronger effect = lower value.
The target in test [18] is N-terminal Xaa-Pro-Lys N-methyltransferase 1 (Homo sapiens) (UniProt Q9BV86). Briefly: Confirmatory qHTS for Inhibitors of N-terminal methyltransferase 1 (NTMT1): MTaseGlo Assay (AID 1645874).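 For activity change, negative = inhibition: luminescence from SAH made as NTMT1 methylates SPKRIA peptide using SAM.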 Note: nearly all actives have a fitted effect of over 65% in size. Note: potency is the fitted concentration of half-maximal effect. The procedure, abridged: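 Enzyme mix (125 nM NTMT1, 100 uM SAM) + compound, 15 min RT; + 1 uM SPKRIA, 30 min RT, dark; MTase-Glo reagent 30 min, detection solution 30 min; luminescence. % inhibition vs no-enzyme/DMSO controls, 4-parameter Hill fit.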

In test [19] the target is Tyrosyl-DNA phosphodiesterase 1 (Homo sapiens) (UniProt Q9NUW8). The test is described as follows: Confirmation Assay for Inhibitors of Tyrosyl-DNA Phosphodiesterase (TDP1) (AID 489007). Note: potency is the fitted concentration of half-maximal effect; nearly all actives have a fitted effect of over 40% in size. The note with it: recombinant human TDP1 enzymatic activity, dose-response. The procedure, abridged:
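Loss of AlphaScreen signal reports Tdp1 cleavage of a dual-labelled DNA substrate. Conditions: 1 nM E. coli-derived enzyme, 15 nM substrate, 15 min compound preincubation, 5 min reaction, 10 min bead incubation, all at room temperature.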

For test [20], the target named is Tyrosine-protein kinase Yes (Homo sapiens) (UniProt P07947). The test is described as follows: qHTS for small molecule inhibitors of Yes1 kinase: Primary Screen (AID 686947). Note: potency is the fitted concentration of half-maximal effect; nearly all actives have a fitted effect of over 60% in size. Summed up:
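In this qHTS format, inhibition is expressed relative to DMSO controls with enzyme (maximum) and without enzyme (minimum). The 60 min room-temperature reaction uses 0.1 mM ATP, with ADP detected by luminescence.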

Test [21] in a line: qHTS for small molecule inhibitors of Yes1 kinase: Counter Assay (AID 686950).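 Note: no kinase present so only ADP-Glo detection of a fixed ADP amount is tested; luminescence from ADP-Glo reporting ADP in a fixed ATP and ADP mixture; 0% = DMSO wells with ATP plus ADP and -100% = ATP-only wells without ADP.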 The procedure, abridged:
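Measuring interference with ADP-Glo, the assay ran 60 min at room temperature on an ATP/ADP mix lacking enzyme. Values were normalized to ATP-plus-ADP (maximum) and ATP-only (minimum) DMSO controls.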

For test [22], the target named is Phospholipid hydroperoxide glutathione peroxidase GPX4 (Homo sapiens) (UniProt P36969). The test is described as follows: Primary qHTS Assay for Inhibitors of Recombinant Selenoprotein Glutathione Peroxidase 4 (GPX4) (AID 1845192). Note: % is set by controls: 0 for no effect and ±100 for the full control effect; nearly all actives have a fitted effect of over 65% in size. The conditions noted are these: outcome: dose series up to 50 µM unless noted. Summed up:
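qHTS, GR-coupled: GPX4 200 nM + cpd 30 min RT → GSH 1 mM, NADPH 0.5 mM, GR 100 nM → CHP 0.5 mM start; fluor 340/450 at t0 and t15 min; no-enzyme wells as control.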

Setting [23] is: measured here: PEO1 parental Z-AUC.

Inconclusive results are not listed. Activity calls are given as the source filed them. Unless noted, calls come from the whole dose curve; as a rule, active = well fitted curve in the direction sought with a large enough effect; inconclusive = small, poorly fitted or top-dose-only effect, or another doubt; inactive = no such curve, though single readings can be large; an effect the other way counts as inactive or inconclusive.

Sequence of Glutathione peroxidase 1 (Homo sapiens) (P07203 whole entry, looked up): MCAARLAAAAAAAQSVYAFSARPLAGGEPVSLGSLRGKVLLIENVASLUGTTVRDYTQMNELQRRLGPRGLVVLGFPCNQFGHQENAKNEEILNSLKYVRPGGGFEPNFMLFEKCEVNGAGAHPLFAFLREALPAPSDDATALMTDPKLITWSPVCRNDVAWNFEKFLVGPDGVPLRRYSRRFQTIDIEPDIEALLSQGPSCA
Sequence of Rap guanine nucleotide exchange factor 3 (Homo sapiens) (O95398 whole entry, looked up): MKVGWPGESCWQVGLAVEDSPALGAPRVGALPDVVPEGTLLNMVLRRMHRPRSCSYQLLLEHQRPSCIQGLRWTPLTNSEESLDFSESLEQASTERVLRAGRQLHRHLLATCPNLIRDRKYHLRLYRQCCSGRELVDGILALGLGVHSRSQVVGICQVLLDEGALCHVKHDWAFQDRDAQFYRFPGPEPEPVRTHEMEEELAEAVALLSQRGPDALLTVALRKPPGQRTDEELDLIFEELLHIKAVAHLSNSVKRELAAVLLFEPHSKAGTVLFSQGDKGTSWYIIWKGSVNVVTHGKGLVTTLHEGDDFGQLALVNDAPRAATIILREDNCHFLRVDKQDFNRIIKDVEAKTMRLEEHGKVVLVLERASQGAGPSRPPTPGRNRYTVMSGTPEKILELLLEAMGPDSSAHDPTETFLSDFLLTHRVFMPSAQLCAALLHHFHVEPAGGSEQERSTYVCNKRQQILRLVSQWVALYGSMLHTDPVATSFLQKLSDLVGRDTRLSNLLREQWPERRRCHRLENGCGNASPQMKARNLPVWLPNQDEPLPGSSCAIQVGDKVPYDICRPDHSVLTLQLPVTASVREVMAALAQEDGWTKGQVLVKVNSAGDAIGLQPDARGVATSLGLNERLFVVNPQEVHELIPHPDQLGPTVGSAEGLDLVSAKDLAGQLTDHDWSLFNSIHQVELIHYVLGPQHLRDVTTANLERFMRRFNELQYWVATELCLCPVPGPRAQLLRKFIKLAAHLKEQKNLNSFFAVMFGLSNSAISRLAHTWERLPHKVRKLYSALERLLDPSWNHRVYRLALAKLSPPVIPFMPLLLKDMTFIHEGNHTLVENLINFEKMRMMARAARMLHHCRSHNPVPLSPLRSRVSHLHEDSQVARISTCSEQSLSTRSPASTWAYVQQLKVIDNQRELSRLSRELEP
Sequence of Rap guanine nucleotide exchange factor 4 (Homo sapiens) (Q8WZA2 whole entry, looked up): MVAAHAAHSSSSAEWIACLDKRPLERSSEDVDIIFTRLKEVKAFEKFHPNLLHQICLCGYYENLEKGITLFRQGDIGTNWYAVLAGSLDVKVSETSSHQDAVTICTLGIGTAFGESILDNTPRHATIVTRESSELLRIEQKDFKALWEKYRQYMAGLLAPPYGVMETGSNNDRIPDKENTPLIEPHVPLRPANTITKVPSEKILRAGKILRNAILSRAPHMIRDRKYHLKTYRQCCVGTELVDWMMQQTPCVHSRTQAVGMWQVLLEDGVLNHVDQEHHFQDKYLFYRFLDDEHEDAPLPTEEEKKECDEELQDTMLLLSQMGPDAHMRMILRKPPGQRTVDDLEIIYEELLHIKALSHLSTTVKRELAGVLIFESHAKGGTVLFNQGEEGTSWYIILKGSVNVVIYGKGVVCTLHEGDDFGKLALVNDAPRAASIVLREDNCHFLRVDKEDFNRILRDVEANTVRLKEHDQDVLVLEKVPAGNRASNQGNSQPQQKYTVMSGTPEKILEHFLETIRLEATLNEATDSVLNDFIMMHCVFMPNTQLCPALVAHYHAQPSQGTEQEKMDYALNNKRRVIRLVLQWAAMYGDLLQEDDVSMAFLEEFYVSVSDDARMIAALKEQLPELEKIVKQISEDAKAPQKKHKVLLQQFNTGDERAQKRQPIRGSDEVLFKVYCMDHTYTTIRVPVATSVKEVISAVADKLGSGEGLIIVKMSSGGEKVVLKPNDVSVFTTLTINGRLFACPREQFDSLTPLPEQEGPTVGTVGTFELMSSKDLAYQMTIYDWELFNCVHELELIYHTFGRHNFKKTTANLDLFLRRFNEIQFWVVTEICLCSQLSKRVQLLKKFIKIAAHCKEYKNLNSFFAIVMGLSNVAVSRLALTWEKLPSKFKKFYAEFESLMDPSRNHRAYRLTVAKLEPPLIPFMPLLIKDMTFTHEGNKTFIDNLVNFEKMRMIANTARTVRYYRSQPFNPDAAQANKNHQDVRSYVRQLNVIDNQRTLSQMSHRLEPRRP
Sequence of Calcium and integrin-binding protein 1 (Homo sapiens) (Q99828 whole entry, looked up): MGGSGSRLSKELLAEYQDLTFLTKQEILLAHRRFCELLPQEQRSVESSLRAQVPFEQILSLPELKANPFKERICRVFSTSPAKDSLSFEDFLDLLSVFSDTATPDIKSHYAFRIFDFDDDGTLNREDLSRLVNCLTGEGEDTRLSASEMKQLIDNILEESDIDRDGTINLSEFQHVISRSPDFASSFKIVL
Sequence of N-terminal Xaa-Pro-Lys N-methyltransferase 1 (Homo sapiens) (Q9BV86 whole entry, looked up): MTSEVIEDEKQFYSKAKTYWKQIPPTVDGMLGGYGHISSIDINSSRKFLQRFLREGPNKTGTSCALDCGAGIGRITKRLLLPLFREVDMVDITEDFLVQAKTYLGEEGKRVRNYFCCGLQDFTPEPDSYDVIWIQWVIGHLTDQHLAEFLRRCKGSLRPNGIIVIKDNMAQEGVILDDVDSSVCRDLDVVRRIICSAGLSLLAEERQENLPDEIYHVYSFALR
Sequence of Tyrosine-protein kinase Yes (Homo sapiens) (P07947 whole entry, looked up): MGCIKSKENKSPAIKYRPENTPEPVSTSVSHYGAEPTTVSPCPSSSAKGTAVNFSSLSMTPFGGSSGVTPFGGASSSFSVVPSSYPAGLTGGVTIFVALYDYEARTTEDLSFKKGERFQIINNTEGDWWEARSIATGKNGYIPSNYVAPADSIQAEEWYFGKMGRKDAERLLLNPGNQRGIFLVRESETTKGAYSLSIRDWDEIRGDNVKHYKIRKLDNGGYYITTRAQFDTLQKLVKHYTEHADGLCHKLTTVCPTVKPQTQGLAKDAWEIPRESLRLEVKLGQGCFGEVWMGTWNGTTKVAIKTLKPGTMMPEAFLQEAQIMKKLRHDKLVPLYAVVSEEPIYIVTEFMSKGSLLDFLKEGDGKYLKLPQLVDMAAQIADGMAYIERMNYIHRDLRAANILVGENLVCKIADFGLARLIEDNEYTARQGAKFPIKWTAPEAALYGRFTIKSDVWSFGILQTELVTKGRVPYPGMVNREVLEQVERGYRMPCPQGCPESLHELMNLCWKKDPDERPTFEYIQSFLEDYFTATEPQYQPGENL
Sequence of Phospholipid hydroperoxide glutathione peroxidase GPX4 (Homo sapiens) (P36969 whole entry, looked up): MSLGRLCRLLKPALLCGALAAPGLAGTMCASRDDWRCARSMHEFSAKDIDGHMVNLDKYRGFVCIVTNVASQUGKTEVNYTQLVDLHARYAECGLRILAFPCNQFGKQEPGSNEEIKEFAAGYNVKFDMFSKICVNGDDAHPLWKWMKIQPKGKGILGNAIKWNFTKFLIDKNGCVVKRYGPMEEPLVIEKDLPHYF
Sequence of Nicotinamide N-methyltransferase (Homo sapiens) (P40261 whole entry, looked up): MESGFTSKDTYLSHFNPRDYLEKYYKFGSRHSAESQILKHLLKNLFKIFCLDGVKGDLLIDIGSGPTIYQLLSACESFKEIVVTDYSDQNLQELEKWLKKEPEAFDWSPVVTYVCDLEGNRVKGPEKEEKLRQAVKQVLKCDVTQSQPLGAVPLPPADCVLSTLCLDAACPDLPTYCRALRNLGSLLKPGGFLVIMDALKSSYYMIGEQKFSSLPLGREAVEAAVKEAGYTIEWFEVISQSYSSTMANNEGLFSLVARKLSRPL
Sequence of Phenylethanolamine N-methyltransferase (Homo sapiens) (P11086 whole entry, looked up): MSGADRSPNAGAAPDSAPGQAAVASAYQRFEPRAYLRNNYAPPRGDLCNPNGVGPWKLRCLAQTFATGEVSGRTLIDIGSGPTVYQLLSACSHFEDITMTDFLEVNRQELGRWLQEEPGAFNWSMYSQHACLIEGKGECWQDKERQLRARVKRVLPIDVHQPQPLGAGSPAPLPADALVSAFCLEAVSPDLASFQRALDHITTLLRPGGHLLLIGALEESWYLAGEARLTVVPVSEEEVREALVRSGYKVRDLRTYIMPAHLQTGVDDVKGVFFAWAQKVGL
Sequence of Catechol O-methyltransferase (Homo sapiens) (P21964 whole entry, looked up): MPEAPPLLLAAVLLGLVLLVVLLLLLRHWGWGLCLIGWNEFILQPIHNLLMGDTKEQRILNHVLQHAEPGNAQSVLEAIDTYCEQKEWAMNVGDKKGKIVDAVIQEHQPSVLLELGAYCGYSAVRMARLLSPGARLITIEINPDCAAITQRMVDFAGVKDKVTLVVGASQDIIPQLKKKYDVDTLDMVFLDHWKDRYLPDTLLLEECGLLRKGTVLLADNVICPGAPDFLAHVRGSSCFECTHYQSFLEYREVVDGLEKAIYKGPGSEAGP
Sequence of Tyrosyl-DNA phosphodiesterase 1 (Homo sapiens) (Q9NUW8 whole entry, looked up): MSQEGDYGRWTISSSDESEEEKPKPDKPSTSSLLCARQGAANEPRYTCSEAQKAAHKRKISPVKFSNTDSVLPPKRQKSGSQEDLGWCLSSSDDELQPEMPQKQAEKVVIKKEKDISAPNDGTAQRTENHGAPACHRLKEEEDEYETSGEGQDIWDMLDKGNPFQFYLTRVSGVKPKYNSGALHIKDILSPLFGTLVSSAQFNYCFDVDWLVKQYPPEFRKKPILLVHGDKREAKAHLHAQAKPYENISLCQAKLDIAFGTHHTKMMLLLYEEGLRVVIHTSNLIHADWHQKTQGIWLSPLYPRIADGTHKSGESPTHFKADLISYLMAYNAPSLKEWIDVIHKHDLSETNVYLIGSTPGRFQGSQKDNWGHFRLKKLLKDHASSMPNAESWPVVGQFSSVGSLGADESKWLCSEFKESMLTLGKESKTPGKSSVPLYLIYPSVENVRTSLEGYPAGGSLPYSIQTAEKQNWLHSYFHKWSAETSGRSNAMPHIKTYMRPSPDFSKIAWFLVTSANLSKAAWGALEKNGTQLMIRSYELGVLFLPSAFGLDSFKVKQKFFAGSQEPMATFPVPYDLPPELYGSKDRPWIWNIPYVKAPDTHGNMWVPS

In the case of `O=C(CSc1nc2ccccc2n1CCc1ccccc1)c1ccc(O)c(O)c1`, the Potency entry in test [1] and in test [4] was “inactive” throughout. Moreover, the Potency in [2] was 6.01 µM (active). Besides, the outcome in [3], in test [5] and in [6] was “inactive” each time.
Regarding `O=C(CCc1ccccc1)Nc1ccc(S(=O)(=O)Nc2nccs2)cc1`, the outcome in test [7] and in [3] was “inactive” throughout. The Potency entry in [8], in test [1] and in test [2] was “inactive” in each case. The activation in [9] was 9.99% [at 17.1 µM] (inactive); in test [6], 9.8% [at 30.8 µM] (inactive). Moreover, in test [4], the activity change, negative = inhibition is 1.51% [at 12.7 µM] (inactive).
Regarding `Cc1ccc(NS(=O)(=O)c2cc3c(cc2Cl)CCC(=O)N3)cc1Cl`, the Potency entry in [1] and in test [10] was “inactive” in each case.
Regarding `Cc1ccc(S(=O)(=O)Nc2cc(C(F)(F)F)ccc2C(=O)Nc2nc(-c3ccccc3)cs2)cc1`, the outcome in [7] was “inactive”. Besides, the Potency in test [8] is 2.96 µM (active); in [11], 4.17 µM (active); in [12], 4.17 µM (active). In addition, the Potency result in [1] and in test [10] was “inactive” each time. The Z-AUC in test [13] is 0.58 (inactive); in [13] (setting [23]), 0.184; in test [13] (measured here: PEO4 Z-AUC) it was -0.358.
For `CCC(=O)NC(c1ccco1)c1cc(Cl)c2ccccc2c1O` (stereo unspecified), the Potency entry in test [1] is “inactive”. The outcome in test [3], in test [9], in [5] and in test [6] was “inactive” each time. Also, the Potency in [4] is 53.6 µM (active).
On to `O=C1CCCC2=C1C(c1ccccc1I)N=C(Nc1nc3ccccc3o1)N2` (stereo unspecified), for which the Potency entry in test [1] and in test [10] was “inactive” in each case.
Regarding `COc1ccc(N2C(=O)c3ccccc3C2=O)cc1`, the Potency entry in test [1], in [2] and in test [4] was “inactive” in each case. The outcome in [3], in test [9], in test [5] and in test [6] was “inactive” each time.
Turning to `CN(Cc1cccs1)c1ncnc2ccc(-c3ccc4c(c3)OCO4)cc12`, the Potency result in [1] and in [10] was “inactive” throughout. The Potency in test [11] is 20.6 µM (active); in test [12], 20.6 µM (active); in [15], 12.1 µM (active). Moreover, the activity in test [14] was -85.9%; in test [16], -70.6%; in test [17], -84.2%.
In the case of `CC(=O)NC(c1cccs1)c1cc(Cl)c2ccccc2c1O` (stereo unspecified), the Potency result in [1] and in test [2] was “inactive” in each case. Besides, the outcome in test [3] and in [9] was “inactive” each time. The Potency in test [4] is 12 µM (active).
Regarding `Nc1ccc(-c2ccnc(NCCCNC(=O)c3c(Cl)cccc3Cl)n2)cc1`, the Potency result in test [1] and in test [10] was “inactive” throughout.
With `CC(=O)Nc1sc2c(c1-c1ccc(N3CCN(C)CC3)cc1)CCNC2`, the Potency entry in [1] and in [10] was “inactive” in each case.
Take `CC(C)(C)c1ccc(-c2csc(N3CCC(C(N)=O)CC3)n2)cc1`: the Potency entry in test [1] and in test [18] was “inactive” each time.
Turning to `Cc1ccc(NC(=O)CN2C(=O)N/C(=C\c3cccn3-c3cccc(C(=O)O)c3)C2=O)cc1`, the Potency in test [19] is 1.12 µM (active). In addition, the Potency result in test [1] was “inactive”.
With `CC(C)(C)n1nc(Cc2cccc([N+](=O)[O-])c2)c2c(N)ncnc21`, the Potency entry in test [1] and in test [10] was “inactive” throughout.
In the case of `O=C1Cc2cc(S(=O)(=O)N3CCNCC3)ccc2N1`, the Potency result in test [1] and in test [2] was “inactive” each time. Further, the outcome in test [3] and in [5] was “inactive” in each case. Moreover, the activation in test [9] is 3.97% [at 17.1 µM] (inactive). The activity change, negative = inhibition in [4] was 9.22% [at 12.7 µM] (inactive).
Take `O=C1CCc2cc(S(=O)(=O)Nc3cccc(Cl)c3)ccc2N1`: the Potency entry in test [1], in [11] and in test [10] was “inactive” each time.
For `O=C1Nc2ccc(C(=O)c3ccco3)cc2/C1=C/c1cc(Cl)c(O)c(Cl)c1`, the values for the Potency in [20] and in [18] were 0.463 µM (active) and 2.4 µM (active), respectively. In addition, the outcome in [21] was “inactive”. Moreover, the Potency result in [1] is “inactive”.
Take `Cc1noc(CN(C)c2ncnc3ccc(-c4ccc5c(c4)OCO5)cc23)n1`: the Potency entry in [1] and in [10] was “inactive” each time.
Consider `Nc1ncnc2c1C(c1ccccc1)c1c(ccc3ccccc13)O2` (stereo unspecified), for which the Potency entry in test [1] and in [4] was “inactive” each time. Besides, the outcome in [3], in test [9] and in test [5] was “inactive” throughout.
With `CCOc1ccccc1CNc1ncnc2ccc(-c3c(C)noc3C)cc12`, the Potency result in test [1] and in test [4] was “inactive” each time. Also, the outcome in [3], in test [9], in test [5] and in test [6] was “inactive” in each case.
Take `O=C(CCCc1ccc2cccnc2n1)NCc1cc(-c2ccc(F)c(C(F)(F)F)c2)no1`: the Potency entry in test [1], in test [11], in test [12] and in [22] was “inactive” each time. Also, the Z-AUC in test [13] was -0.51 (inactive); in test [13] (setting [23]), -0.432; in test [13] (measured here: PEO4 Z-AUC), -0.394.
